TbREL1 primary – TbREL1 inhibition, primary screen; P86926; TbREL1 RNA ligation, FRET fluorescence; inhibition, % at 9.66 µM; 89,000 tested, 0.49% active; AID 1117264;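 active = inhibition above the mean inhibition across all screened compounds plus 3 SD, cut at about 11% in these data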
Target sequence (P86926 whole entry, looked up): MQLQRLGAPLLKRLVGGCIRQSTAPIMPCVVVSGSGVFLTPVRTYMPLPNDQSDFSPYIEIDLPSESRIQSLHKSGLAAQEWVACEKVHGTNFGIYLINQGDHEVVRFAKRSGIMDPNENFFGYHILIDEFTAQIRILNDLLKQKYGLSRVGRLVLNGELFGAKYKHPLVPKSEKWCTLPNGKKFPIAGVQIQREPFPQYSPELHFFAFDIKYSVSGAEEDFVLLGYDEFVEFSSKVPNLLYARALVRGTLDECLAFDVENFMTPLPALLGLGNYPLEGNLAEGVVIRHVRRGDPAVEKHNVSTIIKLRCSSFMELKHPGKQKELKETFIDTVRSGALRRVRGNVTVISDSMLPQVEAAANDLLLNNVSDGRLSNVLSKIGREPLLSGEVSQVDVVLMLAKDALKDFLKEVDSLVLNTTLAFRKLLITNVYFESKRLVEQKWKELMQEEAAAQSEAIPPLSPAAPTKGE
TbREL1 conf – TbREL1 inhibition, confirmation; shares compounds with TbREL1 primary; TbREL1 RNA ligation, FRET fluorescence; inhibition, % at 9.66 µM; 390 tested, 37% active;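 active = mean inhibition across replicates above a set limit taken from the earlier primary screen, cut at about 11% in these data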
Each line names hits and unclear results; the compound was inactive in the other large screens (follow-up assays come after a bar, where shown). The entries come from a sample that favours hits as a whole.

Cc1ccc(CN[C@@H]2CC[C@@]34CCCN3C(=O)CCC[C@H]4C2)cc1	none
Cc1ccccc1NCC(=O)N/N=C/c1ccc[nH]1	none
C[C@H]1[C@@H](OC(=O)NC2CCC2)CC[C@@]23CCCN2C(=O)CCC[C@@H]13	none
Cc1ccc(NC(=O)[C@H]2CC(=O)O[C@@H]2c2ccccc2)c(C)c1	none
COC(=O)C(CC(=O)c1ccccc1)CC(=O)c1ccccc1	none
COc1ccc(CN[C@@H]2CC[C@@]34CCCN3C(=O)CCC[C@H]4C2)cc1OC	none
COC(=O)c1cccc(Cn2ccc3ccc(-c4ccc5ccn(C(=O)c6ccc(C)cc6)c5c4)cc32)c1	none
CC(=O)N(C)c1ccc(NC(=O)/C=C/c2ccccc2Cl)cc1	none
CC(=O)CSc1nc(N)c(C#N)c(-c2cccs2)c1C#N	none
O=C(O)CN1C(=O)SC(Nc2ccc(Cl)cc2)C1=O (stereo not drawn)	TbREL1 primary 11.1 | TbREL1 conf inactive
O=C(C1CCCN(S(=O)(=O)c2cc(Cl)ccc2Cl)C1)N1CCCCCC1 (stereo not drawn)	none
O=C(Nc1nccs1)c1cnccn1	none
COc1c(C(C)(C)C)cc(S(=O)(=O)N2c3ccccc3C[C@H]2C)cc1C(C)(C)C	none
CCCCN1C(Nc2ccccc2)=NC[C@@H]1Cc1ccccc1	none
O=C(O)c1cc(C(=O)O)c(-c2ccccc2)c(C(=O)O)c1	none
Cc1c(NC(=O)C2CCCN(S(=O)(=O)c3cccc4ccccc34)C2)c(=O)n(-c2ccccc2)n1C (stereo not drawn)	none
Cc1c(NC(=O)C2CCCN(S(=O)(=O)c3ccc(F)cc3)C2)c(=O)n(-c2ccccc2)n1C (stereo not drawn)	none
COc1cccc(C2NC(=S)N(Cc3ccc(F)cc3)C(C)=C2C(C)=O)c1 (stereo not drawn)	none
O=C(NCc1ccc(C(=O)N2CCOCC2)cc1)c1cccc(Br)c1	none
C[C@H]1[C@@H](OC(=O)NCc2ccccc2)CC[C@@]23CCCN2C(=O)CCC[C@@H]13	none
COc1ccc(-c2cn3nc(C)c(C)nc3n2)cc1OC	none
COC(=O)[C@]12C[C@H](CC(=O)NCc3ccc(C)o3)C(=O)N(Cc3ccc(Cl)cc3Cl)C1=C[C@H](COCc1ccccc1)O[C@@H]2C	none
CC(NCC(=O)Nc1ccccc1C(=O)NC1CC1)c1ccc(S(N)(=O)=O)cc1 (stereo not drawn)	TbREL1 primary 16.6 | TbREL1 conf inactive
COc1cccc(C(=O)Nc2ccc(C(=O)NCC3COc4ccccc4O3)cc2)c1 (stereo not drawn)	none
O=C(NCc1ccccc1)O[C@H]1CC[C@@]23CCCN2C(=O)CCC[C@H]3C1	none
CCC(=O)N1CCC(C(=O)NC2CCCc3ccccc32)CC1 (stereo not drawn)	none
O=c1c(O[C@H]2O[C@@H](CO)[C@H](O)[C@@H](O)[C@@H]2O)c(-c2ccc(O)cc2)oc2cc(O)cc(O)c12	none
COC(=O)[C@@H]1N=C(c2ccc(OC)cc2)O[C@]12C(=O)N(Cc1cn(Cc3ccccc3)nn1)c1cccc(Cl)c12	none
COc1ccccc1C(CC(=O)c1ccccc1)C(=O)c1ccccc1 (stereo not drawn)	TbREL1 primary 11 | TbREL1 conf inactive
CNC(=O)CCc1nc(-c2ccc(C(C)C)cc2)no1	none
COC(=O)C1=C(C)N(Cc2ccc(Cl)cc2)C(=S)NC1c1cccc(OC)c1 (stereo not drawn)	none
CCn1c2ccccc2c2cc(NC(=O)COC(=O)c3cc(Cl)c(N)cc3OC)ccc21	TbREL1 primary 12.1 | TbREL1 conf inactive
O=C(Nc1nc2ccccc2s1)c1ccc(F)cc1	TbREL1 primary 15 | TbREL1 conf inactive
Brc1ccc(-c2nn3c(-c4ccccc4)nnc3s2)cc1	none
COC(=O)C1=C(C)N(Cc2ccc(Cl)cc2)C(=S)NC1c1ccccc1 (stereo not drawn)	none
O=c1[nH]c2ccc(NC(=S)Nc3ccc(F)cc3)cc2[nH]1	none
Nc1ccc2c(c1)nnn2-c1ccccc1	none
CC1=C(C(=O)N(C)C)CC(CC(=O)NCCCN(C)C)C(=O)N1Cc1ccc(F)cc1 (stereo not drawn)	none
CC(Cl)C(=O)N1CCC(C(=O)NCC2COc3ccccc3O2)CC1 (stereo not drawn)	none
COc1ccc(-c2nn3c(COc4ccccc4)nnc3s2)cc1OC	none
COc1ccc(-c2nn3cnnc3s2)cc1OC	TbREL1 primary 11.4 | TbREL1 conf inactive
O=C(Nc1nccs1)c1ccccn1	TbREL1 primary 15.3 | TbREL1 conf inactive
NC(Cc1ccc(C(F)(F)F)cc1)c1csc(Nc2nncc3ccccc23)n1 (stereo not drawn)	none
O=Nc1ccc(O)c2ncccc12	none
COc1ccccc1C(C(=O)c1ccccc1)c1ccc2ccccc2c1 (stereo not drawn)	none
CC(=O)N1CCN(c2ccc(C(N)=O)cc2[N+](=O)[O-])CC1	none

From PubChem
